Measured values as given in PubChem BioAssay (NCATS).
Records with an inconclusive call do not appear. Unless noted, calls follow the shape of the dose curve; as a rule, active = well fitted curve in either direction with a large enough effect (not every such curve was filed as active); inconclusive = small, poorly fitted or top-dose-only effect, or another doubt; inactive = flat fitted curve, though single readings scatter.

Legend:
[1] = AP1 Signaling Pathway (AID 357); conditions: ME-180 AP-1-bla reporter, EGF-induced, beta-lactamase ratio, 5 h; at 17.2 µM (top of the series) unless noted;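 also: ME-180 reporter cells stimulated with EGF at its EC50 level; % is scaled to controls: 0 for no effect and ±100 for the full control effect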
Outline: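 Beta-lactamase reporter under AP-1 response element, ME-180 background. Stimulus: EC50 EGF. Compound exposure 5 h, 37 °C. Detection: CCF4, 2.5 h RT, 460/530 nm. Values: AC50 from titration.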

[2] = NFAT Signaling Pathway (AID 444); conditions: Jurkat NFAT-bla M1, carbachol, beta-lactamase ratio, 5 h; at 17.2 µM (top of the series) unless noted;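 also: carbachol stimulus at about its EC50 of 1 µM final; % is scaled to controls: 0 for no effect and ±100 for the full control effect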
Outline: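 Read-out: CCF4 FRET ratio (460 nm/530 nm) after 1 h RT dye loading, used for %activity and AC50 from titration series. Cells: Jurkat NFAT-β-lactamase/M1 line, treated with compound plus 1 uM carbachol for 5 h, 37 °C.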

[3] = Stat Signaling Pathway (AID 446); conditions: ME-180 (cervical carcinoma) SIE beta-lactamase reporter, IL-6 stimulated, 5 h; at 17.2 µM (top of the series) unless noted;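 also: ME-180 cervical cancer cells given 40 pM IL-6 alongside compound; SIE-controlled beta-lactamase reporter measured as 460/530 nm FRET emission ratio; % is scaled to controls: 0 for no effect and ±100 for the full control effect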
Outline: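 Emission at 460 and 530 nm (excitation 405 nm) reports SIE-controlled beta-lactamase in ME-180 cells. Cells received compound with 40 pM IL-6 for 5 hrs at 37 C; data scaled between 300 pM IL-6 and 125 nM JAK-inhibitor controls.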

[4] = target: Glucocorticoid receptor (Homo sapiens) (UniProt P04150); experiment: GR-GFP Redistribution (AID 450;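 active = compounds whose dose series gives a full or clear partial fitted curve of increased nuclear translocation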; also: potency is read from the fitted curve at half-maximal effect)
Glucocorticoid receptor (Homo sapiens), sequence (P04150 whole entry, looked up): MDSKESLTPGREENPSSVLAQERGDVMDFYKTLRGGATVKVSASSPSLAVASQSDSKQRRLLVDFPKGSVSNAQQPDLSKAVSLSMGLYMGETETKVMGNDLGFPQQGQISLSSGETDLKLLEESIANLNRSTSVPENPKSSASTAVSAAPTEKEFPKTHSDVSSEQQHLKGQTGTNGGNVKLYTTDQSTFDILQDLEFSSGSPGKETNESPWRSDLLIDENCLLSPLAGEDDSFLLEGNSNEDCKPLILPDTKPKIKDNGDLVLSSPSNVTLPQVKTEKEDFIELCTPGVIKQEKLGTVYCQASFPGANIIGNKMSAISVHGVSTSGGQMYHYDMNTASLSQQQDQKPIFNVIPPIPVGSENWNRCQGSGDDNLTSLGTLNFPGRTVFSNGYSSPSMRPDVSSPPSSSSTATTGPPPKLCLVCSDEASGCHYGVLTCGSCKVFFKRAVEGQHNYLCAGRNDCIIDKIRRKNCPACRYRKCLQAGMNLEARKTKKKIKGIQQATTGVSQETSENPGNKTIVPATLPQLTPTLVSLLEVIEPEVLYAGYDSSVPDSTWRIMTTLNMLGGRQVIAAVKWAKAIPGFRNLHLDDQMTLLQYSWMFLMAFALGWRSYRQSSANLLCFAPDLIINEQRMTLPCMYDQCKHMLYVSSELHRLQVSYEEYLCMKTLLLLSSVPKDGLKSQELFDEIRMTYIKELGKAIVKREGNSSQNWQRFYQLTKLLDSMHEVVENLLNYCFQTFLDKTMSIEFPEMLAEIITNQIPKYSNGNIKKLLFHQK

CCCOc1cccc(C2C(C(=O)c3ccc(C)o3)=C(O)C(=O)N2CCCN(C)C)c1 (configuration not stated)
inactive: activity change, negative = inhibition [1] -10.8% | activity change, negative = inhibition [2] 10.1% | activity, negative = inhibition [3] 5.19% | Potency [4] > 20.6 µM

CCC(NC(=O)Nn1cnnc1)(C(F)(F)F)C(F)(F)F
inactive: activity change, negative = inhibition [1] 21.2% | activity change, negative = inhibition [2] -0.332% | activity, negative = inhibition [3] 5.97% | Potency [4] > 20.6 µM

O=C(NCc1ccccc1)/C(=N\O)c1ccccc1
inactive: activity change, negative = inhibition [1] -2.22% | activity change, negative = inhibition [2] 12.4% | activity, negative = inhibition [3] 3.38% | Potency [4] > 20.6 µM

CCN1CCc2c(C#N)c(N3CCOCC3)nc(NCCO)c2C1
inactive: activity change, negative = inhibition [1] 0.329% | activity change, negative = inhibition [2] 3.49% | activity, negative = inhibition [3] 11.3% | Potency [4] > 20.6 µM

COC(=O)c1cc(Br)c(=O)n(Cc2cccnc2)c1
inactive: activity change, negative = inhibition [1] 2.36% | activity change, negative = inhibition [2] 10.7% | activity, negative = inhibition [3] 9.48% | Potency [4] > 20.6 µM

Oc1ccc2c(c1)C1CCCC1(N1CCOCC1)O2 (configuration not stated)
inactive: activity change, negative = inhibition [1] -13.6% | activity change, negative = inhibition [2] 16.1% | activity, negative = inhibition [3] 2.31% | Potency [4] > 20.6 µM

COc1cc(-n2c3nc4ccccc4nc3c3c(=O)n(Cc4ccco4)cnc32)cc(OC)c1OC
inactive: activity change, negative = inhibition [1] -7.36% | activity change, negative = inhibition [2] -5.5% | activity, negative = inhibition [3] 3.4% | Potency [4] > 20.6 µM

CCOc1ccc2c(c1)n([O-])c1c([n+]2=O)CCCC1
inactive: activity change, negative = inhibition [1] 9.01% | activity change, negative = inhibition [2] -13% | activity, negative = inhibition [3] 1.7% | Potency [4] > 20.6 µM

CC1(C)CC(=O)C2=C(C1)N(CC1CCCO1)C(=O)C2(O)C(F)(F)F (configuration not stated)
inactive: activity change, negative = inhibition [1] 4.53% | activity change, negative = inhibition [2] 0.206% | activity, negative = inhibition [3] 5.45% | Potency [4] > 20.6 µM

CC1(C)Cc2c(c(N3CCOCC3)nc3snc(N)c23)CO1
inactive: activity change, negative = inhibition [1] -12.8% | activity change, negative = inhibition [2] -24.1% | activity, negative = inhibition [3] -10.9% | Potency [4] > 20.6 µM

COc1cc(C2C(C(=O)c3ccc(C)o3)=C(O)C(=O)N2c2cc(C)on2)cc(OC)c1OC (configuration not stated)
inactive: activity change, negative = inhibition [1] 5.13% | activity change, negative = inhibition [2] -1.16% | activity, negative = inhibition [3] 2.07% | Potency [4] > 20.6 µM

COc1ccc(-c2nn3c(-c4ccccn4)nnc3s2)cc1OC
inactive: activity change, negative = inhibition [1] -16.2% | activity change, negative = inhibition [2] -21.8% | activity, negative = inhibition [3] -2.76% | Potency [4] > 20.6 µM

COC(=O)c1ccccc1OCc1cccc(C)n1
inactive: activity change, negative = inhibition [1] -1.62% | activity change, negative = inhibition [2] -4.22% | activity, negative = inhibition [3] -5.73% | Potency [4] > 20.6 µM

COc1cccc(C2/C(=C(\O)c3ccc(OC)c(OC)c3)C(=O)C(=O)N2c2cc(C)on2)c1 (configuration not stated)
inactive: activity change, negative = inhibition [1] -7.94% | activity change, negative = inhibition [2] 6.78% | activity, negative = inhibition [3] -8.6% | Potency [4] > 20.6 µM

O=C(NCc1ccco1)c1cnn2c1NC(c1ccccc1)CC2C(F)(F)F (configuration not stated)
inactive: activity change, negative = inhibition [1] -8.13% | activity change, negative = inhibition [2] -2.99% | activity, negative = inhibition [3] -6.74% | Potency [4] > 20.6 µM

C1CNCCNCCCNCCNC1
inactive: activity change, negative = inhibition [1] 1.85% | activity change, negative = inhibition [2] 2.39% | activity, negative = inhibition [3] -11.5% | Potency [4] > 20.6 µM

OCCNC1=NCCN1
inactive: activity change, negative = inhibition [1] -9.49% | activity change, negative = inhibition [2] 3.37% | activity, negative = inhibition [3] 1.85% | Potency [4] > 20.6 µM

COC(=O)c1cc(S(=O)(=O)N2CCOCC2)c(N2CCOCC2)cc1N1CCOCC1
inactive: activity change, negative = inhibition [1] -1.61% | activity change, negative = inhibition [2] 5.16% | activity, negative = inhibition [3] 5.81% | Potency [4] > 20.6 µM
